Measured values: PubChem BioAssay
Calls of active or inactive are those of the source.

How the values were obtained:
[1] = test system: Human papillomavirus type 1a protein E7 (residues 44-93); assay: HPV1a E7 fragment binders on microarrays, primary screen, biochemical, small-molecule microarray, residues 44-93, 635 nm fluorescence (AID 1108); details: small-molecule microarray binding, fluorescence 635 nm; higher = more signal;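 further: E7 fragment applied at 1 µg/mL in TBST for 1 h at 4 C; score combines spot fluorescence with its signal to noise ratio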
[2] = modulators of HCV replicon luciferase signal, primary screen, HCV replication inhibitor project, Huh7 cells, luciferase reporter (AID 1109); details: 48 h, higher = more signal;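 further: huh7 hepatoma cells harbouring a luciferase neomycin HCV replicon reporter; luciferase luminescence as measure of HCV replicon replication; test concentration not given here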
[3] = biological target: Left-right determination factor 2 (Homo sapiens) (UniProt O00292); assay: LEFTY2 binders on small-molecule microarrays, primary screen, biochemical, small-molecule microarray, 635 nm fluorescence scan (AID 1110); details: LEFTY2 binding, higher = more signal
Left-right determination factor 2 (Homo sapiens), sequence (O00292 whole entry, looked up): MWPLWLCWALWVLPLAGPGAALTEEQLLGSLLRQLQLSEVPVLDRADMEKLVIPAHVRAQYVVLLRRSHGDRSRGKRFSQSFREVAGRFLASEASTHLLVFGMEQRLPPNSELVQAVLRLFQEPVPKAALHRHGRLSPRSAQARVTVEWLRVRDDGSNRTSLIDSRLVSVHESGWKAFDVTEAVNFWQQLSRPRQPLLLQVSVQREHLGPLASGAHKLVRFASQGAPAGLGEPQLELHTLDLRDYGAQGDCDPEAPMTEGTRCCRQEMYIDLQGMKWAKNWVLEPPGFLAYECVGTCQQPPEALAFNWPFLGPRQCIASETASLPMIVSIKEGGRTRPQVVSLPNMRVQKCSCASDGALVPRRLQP

[4] = biological target: Calmodulin-1 (Homo sapiens) (UniProt P0DP23); assay: CALM1 binders on microarrays, EGTA buffer, profiling panel, biochemical, small-molecule microarray, Cy5-labelled CALM1 (AID 1111); details: Cy5-CALM1 binding fluorescence, higher = more signal;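 further: labelled calmodulin applied in Tris saline Tween buffer holding calcium plus EGTA and DTT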
[5] = biological target: Calmodulin-1 (Homo sapiens) (UniProt P0DP23); assay: calcium-bound CALM1 binders on microarrays, profiling panel, artefact control for SMM control-protein annotation, biochemical, small-molecule microarray, Cy5-labelled CALM1, plus calcium (AID 1112); details: Cy5-CALM1 binding fluorescence, higher = more signal;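 further: score merges spot fluorescence with signal to noise from triplicate slides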
[6] = small-molecule microarray binders of probe aWnt5a, primary screen, biochemical, biotinylated probe, 635/667 nm fluorescence (AID 1113); details: higher = more signal;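 further: score merges 667 nm fluorescence intensity with signal-to-noise per printed feature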
[7] = small-molecule microarray binders of probe aShh, primary screen, biochemical, biotinylated probe, 635/667 nm fluorescence (AID 1114); details: higher = more signal;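 further: probe is biotin-labelled aShh protein from a stem cell growth factor screen; measures binding of labelled protein to compounds printed on the slide; score merges feature fluorescence at 667 nm with signal-to-noise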
[8] = small-molecule microarray binders of probe aNog, primary screen, biochemical, biotinylated probe, 635/667 nm fluorescence (AID 1115); details: higher = more signal;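 further: probe is biotinylated aNog protein used at 0.15 µg/mL for 1 h at 4 C; z-score combines 667 nm fluorescence of each spot with its signal to noise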
[9] = biological target: Torsin-1A-interacting protein 1 (Homo sapiens) (UniProt Q5JTV8); assay: LAP1 binders from COS7 cell lysate, primary screen, small-molecule microarray, 635/667 nm fluorescence (AID 1116); details: COS7-hLAP1 lysate binding, 635 nm fluorescence, higher = more signal
Torsin-1A-interacting protein 1 (Homo sapiens), sequence (Q5JTV8 whole entry, looked up): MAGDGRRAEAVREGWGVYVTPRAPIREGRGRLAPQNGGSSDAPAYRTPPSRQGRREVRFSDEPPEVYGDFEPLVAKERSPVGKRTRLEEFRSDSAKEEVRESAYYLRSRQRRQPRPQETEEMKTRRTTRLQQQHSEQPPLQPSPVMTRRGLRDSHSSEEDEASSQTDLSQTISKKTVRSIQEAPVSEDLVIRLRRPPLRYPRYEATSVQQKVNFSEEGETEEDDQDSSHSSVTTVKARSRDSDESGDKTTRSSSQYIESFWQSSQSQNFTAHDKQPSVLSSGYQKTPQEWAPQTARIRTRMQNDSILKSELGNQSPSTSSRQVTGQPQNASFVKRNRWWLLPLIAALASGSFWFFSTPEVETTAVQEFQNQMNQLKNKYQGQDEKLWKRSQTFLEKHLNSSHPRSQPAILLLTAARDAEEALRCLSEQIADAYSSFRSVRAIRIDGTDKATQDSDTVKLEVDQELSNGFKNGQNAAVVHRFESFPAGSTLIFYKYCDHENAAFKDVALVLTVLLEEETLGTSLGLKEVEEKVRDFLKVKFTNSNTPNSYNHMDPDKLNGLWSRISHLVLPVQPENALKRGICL

[10] = biological target: Alpha-bungarotoxin (Bungarus multicinctus) (UniProt P60615); assay: alpha-bungarotoxin binders on microarray, profiling panel, artefact control for SMM control protein annotation, biochemical, small-molecule microarray, Alexa647 label, 635/667 nm fluorescence (AID 1117); details: alpha-BTX-A647 binding fluorescence, higher = more signal
Alpha-bungarotoxin (Bungarus multicinctus), sequence (P60615 whole entry, looked up): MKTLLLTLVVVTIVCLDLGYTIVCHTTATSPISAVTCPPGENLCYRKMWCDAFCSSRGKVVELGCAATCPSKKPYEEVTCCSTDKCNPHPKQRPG

[11] = biological target: Albumin (Bos taurus) (UniProt P02769); assay: bovine serum albumin binders on microarray, profiling panel, artefact control for SMM control protein annotation, biochemical, small-molecule microarray, Alexa647 label, 635/667 nm fluorescence (AID 1118); details: BSA-A647 binding, fluorescence 635 nm, higher = more signal;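 further: score merges 667 nm emission intensity and signal-to-noise per printed compound spot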
Albumin (Bos taurus), sequence (P02769 whole entry, looked up): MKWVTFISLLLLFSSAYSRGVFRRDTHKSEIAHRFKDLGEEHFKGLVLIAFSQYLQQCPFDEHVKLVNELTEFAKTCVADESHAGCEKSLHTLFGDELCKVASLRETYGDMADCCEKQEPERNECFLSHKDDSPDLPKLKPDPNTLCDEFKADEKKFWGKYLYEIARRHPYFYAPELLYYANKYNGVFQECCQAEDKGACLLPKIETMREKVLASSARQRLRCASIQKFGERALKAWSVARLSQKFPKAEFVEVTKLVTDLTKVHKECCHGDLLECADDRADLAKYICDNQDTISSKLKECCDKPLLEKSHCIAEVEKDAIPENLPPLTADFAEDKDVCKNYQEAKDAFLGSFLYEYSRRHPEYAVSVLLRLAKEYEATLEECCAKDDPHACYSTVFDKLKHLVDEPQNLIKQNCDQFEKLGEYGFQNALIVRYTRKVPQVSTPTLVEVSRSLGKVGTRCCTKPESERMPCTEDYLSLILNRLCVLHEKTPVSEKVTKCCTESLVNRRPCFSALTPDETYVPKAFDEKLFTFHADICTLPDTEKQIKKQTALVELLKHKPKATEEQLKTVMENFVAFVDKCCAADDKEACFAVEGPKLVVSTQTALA

[12] = small-molecule microarray binders of probe aXIP, primary screen, biochemical, NeuroSMM set, 635/667 nm fluorescence (AID 1119); details: higher = more signal, called active from +8 up or from −8 down;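 further: probe is the protein aXip251-270 applied at 1 µg/mL to compound-printed slides; binding of probe to printed compounds measured as 667 nm fluorescence plus signal to noise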
[13] = small-molecule binders of probe aNOTCH3, primary screen, biochemical, small-molecule microarray, 635/667 nm fluorescence (AID 1120); details: higher = more signal;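 further: probe is a biotin-tagged antibody raised against NOTCH3 rather than NOTCH3 protein; score merges spot fluorescence near 667 nm with spot signal to noise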
[14] = small-molecule binders of probe aNOTCH2, primary screen, biochemical, small-molecule microarray, 635/667 nm fluorescence (AID 1121); details: higher = more signal;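 further: score merges feature fluorescence read at 667 nm with its signal to noise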
[15] = biological target: Carbonic anhydrase 2 (Homo sapiens) (UniProt P00918); assay: CAII small-molecule binders, profiling panel, biochemical, small-molecule microarray, Alexa647-labelled CAII (AID 1122); details: CAII-A647 binding fluorescence, higher = more signal
[16] = COS7 lysate on small-molecule microarray, probe aHis, 635 nm (AID 1123); details: COS7 cell lysate, fluorescence, higher = more signal;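 further: z-score combines 667nm fluorescence intensity with signal-to-noise per printed compound spot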
[17] = compound binding in COS7 lysate, probe aLAP1, primary screen, cell lysate, small-molecule microarray (AID 1124); details: probe aLAP1, fluorescence, higher = more signal;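 further: lysate comes from COS7 cells expressing LAP1 and is applied at 0.3 µg/mL; score merges spot fluorescence near 667 nm with signal-to-noise over triplicate slides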
[18] = test system: Sam68 (KHDRBS1); assay: Sam68 small-molecule binders, primary screen, biochemical, small-molecule microarray, 635 nm fluorescence (AID 1125); details: small-molecule microarray binding, higher = more signal;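 further: score merges 667 nm channel intensity with signal to noise over triplicate slides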
[19] = test system: Chordin-like protein 2 (CHRDL2); assay: CHRDL2 small-molecule binders, primary screen, biochemical, small-molecule microarray, 635 nm fluorescence (AID 1126); details: small-molecule microarray binding, fluorescence 635 nm; higher = more signal;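 further: printed compound slides probed with Chrdl2 protein at 4 µg/mL for 1 h at 4 C; score merges 667 nm emission intensity with signal to noise over three replicate slides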
[20] = biological target: Concanavalin-A (Canavalia ensiformis) (UniProt P02866); assay: ConA small-molecule binders, primary screen, artefact control for SMM control protein annotation, biochemical, small-molecule microarray, Alexa647 label, 635 nm (AID 1127); details: ConA-A647 binding fluorescence, higher = more signal;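 further: z combines 667 nm emission intensity with signal-to-noise across three replicate slides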
Concanavalin-A (Canavalia ensiformis), sequence (P02866 whole entry, looked up): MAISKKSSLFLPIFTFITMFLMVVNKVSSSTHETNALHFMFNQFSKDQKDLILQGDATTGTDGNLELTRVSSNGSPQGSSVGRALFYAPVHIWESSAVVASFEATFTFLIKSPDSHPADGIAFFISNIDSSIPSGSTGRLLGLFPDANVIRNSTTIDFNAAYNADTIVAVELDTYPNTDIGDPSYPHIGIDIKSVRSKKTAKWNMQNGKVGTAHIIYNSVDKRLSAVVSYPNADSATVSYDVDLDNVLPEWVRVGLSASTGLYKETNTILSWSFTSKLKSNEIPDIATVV

SMILES | composite z-score [1] | z-score [2] | composite z-score [3] | composite z-score [4] | composite z-score [5] | composite z-score [6] | composite z-score [7] | composite z-score [8] | composite z-score [9] | composite z-score [10] | composite z-score [11] | composite Z-score [12] | composite z-score [13] | composite z-score [14] | composite z-score [15] | composite z-score [16] | composite z-score [17] | composite z-score [18] | composite z-score [19] | composite z-score [20]
CO[C@H]1COC(=O)CC=C[C@@H](C)[C@H](NS(=O)(=O)c2ccc(C)cc2)COC(=O)CCC[C@@H]1C | 0.106 | -2.24 | 0.8 | -0.789 | -1.3 | -0.154 | -0.188 | -0.321 | 0.784 | 0.493 | -0.48 | -0.483 (inactive) | -0.0711 | -0.11 | -0.312 | -0.42 | 0.303 | 0.515 | 1.23 | -0.0177
CO[C@H]1COC(=O)[C@@H](Cc2ccccc2)NC(=O)[C@@H](C)COC(=O)CCC[C@@H]1C | -0.573 | -2.38 | 0.455 | -0.273 | -0.679 | -0.0478 | 0.0278 | -0.412 | 0.29 | 0.273 | 0.516 | -0.112 (inactive) | 0.0257 | -0.132 | -0.248 | 0.0267 | -0.0452 | 0.179 | 0.295 | -0.171
COc1ccc(O[C@H]2C=C[C@@H](c3ccccc3)O[C@@H]2CON=C(C)CCN2CCc3nc(-c4ccccc4)c(-c4ccccc4)cc3C2)cc1 | -0.797 | -3.38 | -0.417 | 0.387 | -0.0427 | -0.169 | -0.123 | -0.198 | 0.173 | 0.67 | 0.628 | -0.508 (inactive) | -0.085 | -0.18 | -0.117 | -0.0458 | -0.251 | -0.83 | -0.163 | 0.799
Cc1cc2c(nc1C)CCCN2CC(O)CN1CCCc2nc(C)c(C)cc21 | 0.142 | -0.107 | 0.368 | 0.239 | -0.322 | 0.308 | 0.699 | 0.568 | 3.26 | 1.42 | -0.293 | 2.34 (inactive) | 0.308 | 0.054 | 0.798 | 1.21 | 0.446 | 0.651 | 0.633 | 0.879
CC(=O)OC[C@H]1O[C@H](CCON=C2[C@H]3CCn4c(=O)n(-c5ccccc5)c(=O)n4[C@H]3[C@H](O)[C@@H]3O[C@H]23)C=C[C@@H]1OC(C)=O | 0.253 | -4.82 | 0.5 | -0.151 | -0.354 | 0.0001 | 0.089 | 0.449 | 0.322 | 0.415 | 0.378 | 0.22 (inactive) | 0.348 | 0.088 | 0.127 | 0.343 | -0.0654 | 0.283 | 0.47 | -0.0333
C#CCCCON=C1C[C@@H](O)[C@@H](O)[C@@H]2[C@@H]3C(=O)N(c4ccc(F)cc4F)C(=O)[C@@H]3CC[C@H]12 | 0.299 | 0.0534 | 0.358 | -0.353 | -0.693 | -0.006 | -0.0533 | -0.21 | -0.0188 | 0.239 | 0.314 | -0.488 (inactive) | -0.122 | -0.151 | 0.65 | 0.887 | 0.145 | 1.15 | 0.392 | 0.772
C#CCCCON=C1C[C@@H](O)[C@@H](O)[C@@H]2[C@@H]3C(=O)N(CC)C(=O)[C@@H]3CC[C@@H]12 | 0.431 | -0.113 | 0.507 | -0.4 | -0.749 | -0.164 | -0.197 | -0.133 | 0.586 | 1.27 | -0.171 | -0.0844 (inactive) | 0.0779 | -0.108 | 0.231 | 0.248 | -0.0523 | 0.771 | 0.687 | 0.433
COc1ccc(O[C@H]2C=C[C@@H](c3ccccc3)O[C@@H]2CON=CC[C@@H]2C=C[C@H](OC(C)=O)[C@@H](COC(C)=O)O2)cc1 | -0.332 | -0.821 | 0.425 | -0.169 | -0.282 | -0.145 | -0.221 | -0.083 | 0.28 | -0.0924 | 0.779 | 0.112 (inactive) | 0.0893 | -0.145 | -0.198 | -0.478 | 0.221 | -0.176 | 0.366 | 0.543
CO[C@H]1COC(=O)CCC[C@@H](C)[C@H](OC)COC(=O)[C@@H]2CCCN2C(=O)CC=C[C@@H]1C | -1.68 | -2.06 | 1.18 | -0.984 | -1.72 | -0.236 | -0.0533 | -0.0553 | 1.09 | 0.199 | -0.695 | 0.215 (inactive) | -0.0074 | -0.132 | -0.465 | -0.776 | 0.324 | -0.113 | 1.46 | -0.232
CC(=O)Nc1ccc([C@@H]2N[C@H](C(=O)O)CC[C@H]2C)cc1 | -0.0931 | 1.1 | 0.523 | -0.105 | -0.635 | -0.0203 | -0.226 | -0.213 | 0.14 | 0.273 | 0.0499 | 0.237 (inactive) | -0.132 | -0.203 | -0.172 | -0.0725 | 0.0356 | 0.22 | 0.65 | 0.36
CCOC(=O)[C@H](CC(C)C)NC(=O)CCC1CC(OC(=O)NCCc2ccc(F)cc2)CC2(CCCC(COC(=O)NCCC(C)C)O2)O1 (stereo not given in full) | 0.48 | 0.314 | 0.344 | 0.586 | -0.216 | -0.0383 | -0.0733 | -0.108 | -0.0671 | 1.21 | 0.281 | -0.375 (inactive) | 0.128 | -0.177 | 0.269 | 0.596 | -0.14 | -0.163 | 0.301 | 0.816
